Shown are actives, neighbours in structure and some others; about 2.7% of the full set was active somewhere.
RXFP1 antag: qHTS Assay for Antagonists of the Relaxin Receptor RXFP1; actives 0.59% (n = 350,000); activity change, negative = inhibition, % at 57.5 µM; HEK293-RXFP1, relaxin-stimulated cAMP HTRF, 30 min; hits give low values;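 active means activity change of -60% or lower, but not beyond a set lower limit; inconclusive means change between -60% and -40%, or beyond the set limit; inactive means change above -40%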
ClpP mod: qHTS Assay for Activators of ClpP; ATP-dependent Clp protease proteolytic subunit (Bacillus subtilis (strain 168)), P80244; purified B. subtilis ClpP, FRET peptide cleavage, 20 min; Potency, µM (highest dose often 57.5 µM); actives 1.9% (n = 340,000); AID 651965, 2013; active means well fitted falling curve with a large enough effect; inconclusive means small, poorly fitted or top-dose-only effect; inactive means no such curve, though single readings can be large or run the other way; further: the source files actives as falling curves though it sought activators and does not explain the sign; nearly all actives have a fitted effect of over 65% in size
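FRET quenching reversal measured ClpP activation: 10 microg/mL B. subtilis ClpP at pH 8 with the FRET-FV decapeptide, read at 430 nm after 320 nm excitation. The 20-min minus 0-min signal was scaled between DMSO/no-enzyme wells and ADEP (5.8 microM final).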
gsp agonist: qHTS for Agonist of gsp, the Etiologic Mutation Responsible for Fibrous Dysplasia/McCune-Albright Syndrome: qHTS; AID 624287, 2012; Potency, µM (doses to about 76.9 µM), usual class: activators; actives 0.13% (n = 340,000); gsp mutant cells, cAMP HTRF, 30 min; active means well fitted activation curve with a large enough effect; inconclusive means small, poorly fitted or top-dose-only effect, or another doubt; inactive means no such curve, though single readings can be large or run the other way; cell line not stated here;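 further: phosphodiesterase inhibitor Ro 20-1724 added with compounds to block cAMP breakdown; nearly all actives have a fitted effect of over 60% in size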
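Cells in DMEM/10% FBS with G418 were pretreated with compounds in DMSO plus […] (300 uM stock) for 30 min at 37C. cAMP was measured by HTRF (cAMP-d2 plus anti-cAMP antibody-K) after 30 min at room temperature.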
gsp antag: qHTS for Antagonists of gsp, the Etiologic Mutation Responsible for Fibrous Dysplasia/McCune-Albright Syndrome: qHTS; actives 0.4% (n = 340,000); gsp-mutant cells, cAMP HTRF, 30 min; Potency, µM (highest dose often 76.9 µM), usual class: inhibitors; calls by dose curve; cell line not stated here;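 further: intracellular cAMP measured with PDE inhibitor Ro 20-1724 present during compound exposure; nearly all actives have a fitted effect of over 65% in size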
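HTRF cAMP measurement after 30 min RT detection following 30 min, 37C compound treatment alongside […] (added as 300 uM solution) in G418-selected cells seeded at 2000/well and grown 16–24 h.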
RXFP1 agonist: qHTS Assay for Agonists of the Relaxin Receptor RXFP1. HEK293T-RXFP1 cAMP TR-FRET, 30 min; response scale: percent of porcine relaxin response, buffer zero. Relaxin receptor 1 (Homo sapiens), Q9HBX9. Potency, µM (series often up to 57.5 µM), most hits filed as activators. AID 2676, 2010. actives 0.3% (n = 370,000); active means well fitted activation curve with a large enough effect; inconclusive means small, poorly fitted or top-dose-only effect; further: nearly all actives have a fitted effect of over 60% in size
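HEK293T cells stably expressing RXFP1 were pretreated with the PDE4 inhibitor Ro 20174, exposed to compounds for 30 min at 37C, lysed, and cAMP was read by TR-FRET. Data normalized to buffer (basal) and 29 nM porcine relaxin (100%).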
pAkt inh: HTS Assay for Inhibitors of Akt Phophorylation: Primary Screen. AID 651550, 2012. actives 0.32% (n = 360,000). activity change, % for hits at 50 µM. Neuro2A IGF-stimulated pAkt S473 HTRF, 20 min; hits give low values; in the data active means activity change below about -80%; inconclusive means mostly about -51% to -80%
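Single-point screen (50 µM final compound) in Neuro2A cells stimulated 20 min with 6 nM IGF at 37 deg C. After lysis, Ser473-phosphorylated Akt read by HTRF (ex 330 nm, em 615/665 nm) as the 665/615 ratio.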
Numbers stand for hits; - = inactive; ? = inconclusive; . = no result given; ! = repeats disagree; [ ] = dose if it differs, or a comment.

SMILES	RXFP1 antag	ClpP mod	gsp agonist	gsp antag	RXFP1 agonist	pAkt inh
O=C(c1ccc(S(=O)(=O)N2CCCC2)cc1)N1CCC(CN2C(=O)c3cccc4cccc(c34)C2=O)CC1	-	.	-[15.4 µM]	-	-	-
CN1CCN(c2nc(-c3cccnc3)nc3ccccc23)CC1	-	25µM	-	-	-	-
O=C(NCCCc1nc2ccccc2n1CCCOc1ccccc1)C1CCCCC1	.	-	.	.	.	.
COc1ccc(-c2nn(-c3ccccc3)cc2/C=N/NC(=O)c2cccc(S(=O)(=O)Nc3ccccc3OC)c2)cc1	-	18µM	-	-	-	-
N#Cc1cc(N2CCOCC2)nc2ccccc12	-	-	-	-	-	-
O=Cc1ccc(O)cc1	.	-	.	.	.	.
Cc1cccc(Cc2cccc(C)c2O)c1O	-	.	-	-	.	-
Cc1ccccc1C(=O)NCC(=O)OCCCOC(=O)CNC(=O)c1ccccc1C	-	.	-[15.4 µM]	-	-	-
N#Cc1nc(-c2ccc(COc3ccc(Cl)cc3)o2)oc1N1CCCCC1	-	28µM	.	.	-	.
CCOC(=O)N1CCN(CC(=O)Nc2ccc(Oc3ccccc3)cc2)CC1	-	28.2µM	-[15.4 µM]	-	-	-
O=c1cc(-c2ccccc2)[nH]n1-c1nc2ccccc2[nH]1	-76	-	-	-	-	-
CC(C)OC(=O)c1cc2c(ccn2C)n1CC(=O)N(Cc1ccccc1)c1ccccc1	-	28µM	-	-	-	-
O=C(O)c1cccc(CN2C(=O)S/C(=C/c3cccc([N+](=O)[O-])c3)C2=O)c1	-	-	?	20µM	-	-
CCc1ccc(NC(=O)CSc2nnc(-c3ccccc3)n2C)cc1	.	-	.	.	.	.
CSc1ccc(/C=N/NC(=O)C[n+]2ccccc2)cc1	-	-	20µM	-	-	-
CCCN(Cc1cc2cc(OC)ccc2[nH]c1=O)C(=O)c1ccncc1	-	32µM	-	-	-	-
CCc1nc(OCc2ccco2)c2sc3nc4c(cc3c2n1)COC(C)(C)C4	-	-	-	?	-	-
CC(=O)N1CCCc2cc(S(=O)(=O)N(C)CC(=O)Nc3ccc(C)cc3C)ccc21	-	-	.	.	-	.
O=c1c(Cl)c(NCCO)ncn1-c1ccccc1	-	28µM	-	-	-	-
Cc1ccc(-c2cc(C(=O)N(C)CC(=O)Nc3ccccc3Br)c3ccccc3n2)o1	-	25µM	?	-	-	-
O=C(Cn1cc([N+](=O)[O-])cn1)N1N=C(C(F)F)CC1(O)C(F)F (configuration not stated)	-	-	-	-	-	-
CCN(CC)c1ccc(-c2c(C#N)c(N)nc(OC)c2C#N)cc1	-	32µM	?	-	?	-
O=C(Nc1ccc(Br)cn1)c1cccc(-c2cc3ccccc3oc2=O)c1	-	14µM	-	-	-	-
Cc1cc(C)c2c(n1)NCCC2	.	-	.	.	.	.
Fc1ccc(CNc2nc(-c3ccc(Cl)cc3)cc(C(F)(F)F)n2)cc1	.	-	.	.	-	.
SMILES	RXFP1 antag	ClpP mod	gsp agonist	gsp antag	RXFP1 agonist	pAkt inh
CC(=O)Nc1cc(O)c2nonc2c1O	.	-	.	.	.	.
O=C(Nc1ccc(F)cc1)N(CCCN1CCOCC1)Cc1cc2cc3c(cc2[nH]c1=O)OCCO3	-	25.1µM	-	-	-	-
CC1=C(C(=O)N2CCOCC2)C(c2ccccc2F)C2=C(CCCC2=O)N1 (configuration not stated)	-	25µM	-	-	-	-
COc1ccc2oc(C(=O)NCC(c3ccco3)N(C)C)c(C)c2c1 (configuration not stated)	-	28µM	-	-	-	-
CCOc1ccc(/C=C/c2nc3ccccc3n2S(=O)(=O)c2cccc(Cl)c2)cc1	-	-	.	.	-	.
CN(C)S(=O)(=O)c1cccc(NC(=S)Nc2cccc3cnccc23)c1	-71.4	.	-	-	-	-
COC(=O)c1ccc(NC(=O)Nc2ccc(F)c(Cl)c2)cc1	-	-	-	35.5µM	-	-
CCNC(=O)c1ccccc1NC(=O)c1cccc(S(=O)(=O)N2CCC(C)CC2)c1	-	-	-	-	-	-101%
CC(C)=CNNC(=O)c1ccc(O)cc1	.	-	.	.	.	.
Fc1ccc(CN2CCN(C(c3ccccc3)c3ccccc3)CC2)cc1	-	-	-	-	-	-
Cc1ccc(-c2nc(SCC(=O)NCC3CCCO3)c(-c3ccc(C)cc3)[nH]2)cc1 (configuration not stated)	-	25.1µM	-	-	-	-
Cc1cc(C(=O)CSc2nc3ccccc3o2)c(C)n1CC1CCCO1 (configuration not stated)	-	28.2µM	-	-	-	.
CCC(=O)NC(Cc1ccccc1)c1ccc2c(c1)OCCCO2 (configuration not stated)	-	22µM	-	-	-	-
Cc1nc(C(=O)Nc2ccc(Cl)cc2Cl)nn1-c1cc(OC(C)C)c(Cl)cc1Cl	-	28µM	-	-	-	-
COc1ccc([N+](=O)[O-])cc1N(CC(O)CN1CCCC1)S(=O)(=O)c1ccc(C)cc1 (configuration not stated)	-66	.	?	-	-	-
COC(=O)c1ccccc1NC(=O)COc1ccccc1C(=O)Nc1ccccc1	.	-	.	.	.	.
COc1ccccc1NC(=O)C(Cc1ccccc1)NS(=O)(=O)c1ccc2c(c1)CCN2C(C)=O (configuration not stated)	-	-	.	.	-	.
Cc1ccccc1NC(=O)Cc1c(O)c2ccccc2[nH]c1=O	-	16µM	?	-	-	-
C/C=C/c1cccc(-c2nc(C(=O)NC3CCCC3)cc3c2[C@@H](CCO)N(S(=O)C(C)(C)C)C3)c1 (some centres not stated)	.	-	.	.	.	-
COc1cccc(OC)c1C(=O)N1CCN(c2ccccn2)CC1	-	-	-	-	-	-
Cc1cccc(N=C2NN=C(c3ccc4c(c3)OCCO4)CS2)c1	-	-	-	-	-	-
NC(=O)COc1ccc(/C=N\NC(=O)c2ccc(-c3ccccc3)cc2)cc1	-	10µM	-[15.4 µM]	-	-	-
CCOc1ccc(C(=O)N(Cc2ccc(OC)cc2)Cc2cc3cc(OC)ccc3[nH]c2=O)cc1	-	32µM	-	-	-	-
O=C1CCCc2c1[nH]c1ccc(CN3CCCCC3)cc21	-	28µM	?	-	-	-

Screens: PubChem BioAssay, National Center for Advancing Translational Sciences (NCATS)
